Drawing on PubChem BioAssay (NCATS), this text covers Potency for 23 compounds.

Records with an inconclusive call do not appear. The source made the active and inactive calls. Calls come from the whole dose curve; as a rule, active = well fitted inhibition curve with a large enough effect; inconclusive = small, poorly fitted or top-dose-only effect; inactive = flat fitted curve, though single readings scatter.

Common to all, as to experiment: qHTS profiling for inhibitors of Plasmodium falciparum proliferation (AID 504749); note: nearly all actives have a fitted effect of over 60% in size
Holding throughout (conditions): P. falciparum in erythrocytes, SYBR Green DNA, 72 h; series mostly up to 28.7 µM
Background: qHTS replaces the single test concentration by a dilution series.

For one experiment, the system named is ECU. In outline: (§1)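 P. falciparum-infected erythrocytes (0.3% parasitemia, 2.5% hematocrit) incubated with compound 72 h at 37 C, 5% CO2. Parasite DNA detected by SYBR Green after lysis, overnight at room temperature; normalised to 0.29 uM artemisinin and DMSO.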
The subject of another experiment is FAB9. In outline:
as §1

In the next experiment the test system is GB4. In outline: as §1
Another experiment concerns HB3. In outline: as §1
A further experiment deals with ICS. In outline:
as §1

The next experiment concerns PAD. In outline: as §1
The test system of a further experiment is JCK. In outline: as §1
In the next experiment the test system is N140. In outline: as §1
The subject of a further experiment is P93_24. In outline: as §1
The test system of another experiment is P94_40. In outline: as §1
Potency is the fitted concentration of half-maximal effect.

Take `CCc1cccc(N(C)C(N)=Nc2cccc3ccccc23)c1`: the Potency in the experiment with ECU is 7.94 µM (active); in the experiment on GB4, 5.36 µM (active); in the experiment with ICS, 2.82 µM (active); in the experiment on PAD, 4.47 µM (active). Besides, the Potency entry in the experiment on FAB9 and with HB3 was “inactive” in each case.
Regarding `CN(C)CCOC(=O)COc1ccc(Cl)cc1`, the Potency entry in the experiment on ECU, with FAB9, in the experiment with GB4, in the experiment on HB3, with ICS and in the experiment with JCK was “inactive” each time. Further, the Potency entry with N140, with P93_24, in the experiment with P94_40 and with PAD was “inactive” in each case.
As to `CN(C)CCCN1c2ccccc2Sc2ccccc21`, the Potency result in the experiment on ECU, in the experiment with FAB9 and in the experiment on HB3 was “inactive” throughout.
Take `Cc1ccc(S(=O)(=O)NC(=O)NN2CCCCCC2)cc1`: the Potency result in the experiment on ECU, with FAB9, with GB4, in the experiment with HB3, in the experiment on ICS and in the experiment on JCK was “inactive” in each case. In addition, the Potency entry with N140, in the experiment with P93_24 and with PAD was “inactive” each time.
As to `O=C(O)CCCCCCCC(=O)O`, the Potency result in the experiment on ECU, in the experiment with FAB9, in the experiment on GB4, with HB3, in the experiment on ICS and with JCK was “inactive” throughout. Besides, the Potency entry with N140, in the experiment on P93_24, in the experiment with P94_40 and in the experiment on PAD was “inactive” throughout.
Take `COc1ccc(CN(CCN(C)C)c2ccccn2)cc1`: the Potency result with ECU, in the experiment with FAB9, with HB3, with ICS, in the experiment on P93_24 and with P94_40 was “inactive” each time. The Potency result in the experiment with PAD was “inactive”. Besides, the Potency with GB4 was 6.01 µM (active); in the experiment on JCK, 1.26 µM (active).
Take `C[C@H](CS)C(=O)N1CCC[C@H]1C(=O)O`: the Potency result in the experiment on ECU, in the experiment on FAB9, with GB4, with HB3, with ICS and in the experiment with JCK was “inactive” throughout. Further, the Potency entry with N140, in the experiment with P93_24, in the experiment on P94_40 and with PAD was “inactive” in each case.
In the case of `CCOC(=O)c1cnc2c(cnn2CC)c1NN=C(C)C`, the Potency result with ECU, with FAB9, in the experiment on GB4, in the experiment with HB3, in the experiment on JCK and in the experiment on N140 was “inactive” throughout. The Potency entry with P93_24 and with PAD was “inactive” in each case.
`CN(C)CCN(Cc1cccs1)c1ccccn1`: the Potency result in the experiment on ECU, in the experiment with FAB9 and in the experiment on HB3 was “inactive” throughout. In addition, the Potency with GB4 is 3.79 µM (active); with N140, 11.2 µM (active); in the experiment on P93_24, 7.94 µM (active); in the experiment on P94_40, 10 µM (active).
Turning to `CN(C)CCCN1c2ccccc2Sc2ccc(C(F)(F)F)cc21`, the values for the Potency in the experiment on ECU and in the experiment on ICS were 12.6 µM (active) and 10 µM (active), respectively. In addition, the Potency result in the experiment with FAB9 and with HB3 was “inactive” in each case.
Turning to `NC(=O)N1c2ccccc2C=Cc2ccccc21`, the Potency entry in the experiment with ECU, with FAB9, in the experiment on GB4, in the experiment on HB3, in the experiment on ICS and in the experiment with JCK was “inactive” in each case. Moreover, the Potency result with N140, with P93_24 and with PAD was “inactive” each time.
With `O=C(CCNNC(=O)c1ccncc1)NCc1ccccc1`, the Potency entry in the experiment with ECU, in the experiment on FAB9, in the experiment with GB4, with HB3, with ICS and in the experiment with JCK was “inactive” in each case. In addition, the Potency entry in the experiment on N140, in the experiment on P93_24, in the experiment with P94_40 and with PAD was “inactive” in each case.
Turning to `O=C1NCN(c2ccccc2)C12CCN(CCCC(c1ccc(F)cc1)c1ccc(F)cc1)CC2`, the Potency was 5.62 µM (active) in the experiment with ECU; 6.75 µM (active) in the experiment on GB4; 7.08 µM (active) in the experiment with HB3; 3.98 µM (active) in the experiment with ICS; 5.62 µM (active) in the experiment on N140; 4.47 µM (active) in the experiment on P93_24. Also, the Potency with P94_40 is 5.62 µM (active); in the experiment on PAD it was 5.01 µM (active). The Potency entry in the experiment with FAB9 was “inactive”.
For the compound `CCOC(=O)C1=C(C)NC(C)=C(C(=O)OC)C1c1cccc(Cl)c1Cl` (configuration not stated), the Potency result with ECU, in the experiment on FAB9, with GB4, with HB3, in the experiment with JCK and with N140 was “inactive” in each case. In addition, the Potency entry with P93_24, in the experiment with P94_40 and in the experiment with PAD was “inactive” in each case.
Consider `O=c1[nH]c(=O)n([C@H]2C[C@H](O)[C@@H](CO)O2)cc1Br`, for which the Potency result with ECU, in the experiment with FAB9, in the experiment with GB4, in the experiment on HB3, with ICS and in the experiment with JCK was “inactive” each time. The Potency entry with N140, in the experiment on P93_24, in the experiment with P94_40 and in the experiment with PAD was “inactive” each time.
Regarding `Cc1cc(C)c(/C=C2\C(=O)Nc3ccccc32)[nH]1`, the Potency result in the experiment on ECU, in the experiment on FAB9, with GB4, in the experiment with HB3, with JCK and in the experiment with N140 was “inactive” in each case. Moreover, the Potency entry with P93_24, in the experiment on P94_40 and with PAD was “inactive” each time.
As for `C#CCN(C)CCCOc1ccc(Cl)cc1Cl`, the Potency entry in the experiment with ECU, in the experiment with FAB9, with GB4, with HB3, in the experiment on ICS and with JCK was “inactive” in each case. Moreover, the Potency result with N140, in the experiment with P93_24, with P94_40 and with PAD was “inactive” each time.
Consider `CC(C)(Oc1ccc(CCNC(=O)c2ccc(Cl)cc2)cc1)C(=O)O`, for which the Potency result in the experiment with ECU, with FAB9, in the experiment with GB4, in the experiment with HB3, in the experiment with ICS and in the experiment on JCK was “inactive” in each case. Also, the Potency entry in the experiment with N140, in the experiment on P93_24, in the experiment on P94_40 and in the experiment with PAD was “inactive” in each case.
Regarding `O=C(O)CN(CCOCCOCCN(CC(=O)O)CC(=O)O)CC(=O)O`, the Potency entry with ECU, in the experiment on FAB9, with GB4, with HB3, in the experiment on ICS and in the experiment with JCK was “inactive” in each case. Besides, the Potency result in the experiment on N140, with P93_24, with P94_40 and in the experiment with PAD was “inactive” throughout.
With `NCCCNCCSP(=O)(O)O`, the Potency result in the experiment on ECU, in the experiment on FAB9, in the experiment with GB4, in the experiment on HB3, in the experiment with ICS and with JCK was “inactive” each time. The Potency result in the experiment with N140, with P93_24, with P94_40 and in the experiment with PAD was “inactive” throughout.
For the compound `CCNC(=O)N1CCN(CCCC(c2ccc(F)cc2)c2ccc(F)cc2)CC1`, the Potency was 2.51 µM (active) in the experiment on ECU; 3.98 µM (active) with FAB9; 10.7 µM (active) in the experiment with GB4; 4.47 µM (active) in the experiment on HB3; 2.82 µM (active) with ICS; 10 µM (active) with JCK. The Potency with N140 is 2.82 µM (active); in the experiment on P93_24 it was 2 µM (active); in the experiment on P94_40, 2.82 µM (active); with PAD it was 3.55 µM (active).
As to `Nc1c2c(nc3ccccc13)CCCC2O` (configuration not stated), the Potency result with ECU, in the experiment on FAB9, in the experiment with GB4, in the experiment on HB3, in the experiment with ICS and in the experiment with JCK was “inactive” throughout. Further, the Potency entry in the experiment with N140, in the experiment with P93_24, in the experiment on P94_40 and with PAD was “inactive” each time.
For `CC(=O)Oc1cc(C(C)C)c(OCCN(C)C)cc1C`, the Potency entry in the experiment on ECU, with FAB9, with GB4, with HB3, with ICS and in the experiment on JCK was “inactive” each time. Besides, the Potency entry with N140, with P93_24, in the experiment with P94_40 and with PAD was “inactive” each time.
